# Laboratory results from PubChem BioAssay (Tox21).
# A number with no mark means an inactive call. Inconclusive results are not listed. A call without a number means that no potency is given here. The source made the active and inactive calls. Unless noted, calls come from the whole dose curve; as a rule, active = well fitted curve in the direction sought with a large enough effect in the repeat runs; inconclusive = weak or mixed curves; inactive = no such curve, though single readings can be large; an effect the other way counts as inactive or inconclusive.
# What was measured:
# [1] = qHTS assay to identify small molecule agonists of the hypoxia (HIF-1) signaling pathway - cell viability counter screen (AID 1224844; calls by dose curve; note: nearly all actives have a fitted effect of over 50% in size)
# In short: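 Same wells as the HIF-1 reporter screen; ME-180 cells carrying HRE-bla, 17 hr treatment at 37C; CellTiter-Glo luminescence read after 30 min at room temperature.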
# [2] = qHTS assay to identify small molecule agonists of H2AX (AID 1224845; active = well fitted activation curve with a large enough effect in the signal ratio in the repeat runs, not every such curve was filed as active; the % refers to the signal ratio)
# In short: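 Wild-type CHO-K1 cells, plated overnight, exposed 3hr at 37C to 15 concentrations (0.76% DMSO final). Lysed, then HTRF anti-pH2AX (S139) cryptate and anti-H2AX-d2 antibodies, 24 hr room temperature; 665/620 nm emission read.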
# [3] = qHTS assay to identify small molecule agonists of the hypoxia (HIF-1) signaling pathway (AID 1224846; active = well fitted activation curve with a large enough effect in the signal ratio in the repeat runs, not every such curve was filed as active; the % refers to the signal ratio)
# In short: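 In ME-180 cells bearing an HRE-bla construct, 17 h treatment with DMSO-dissolved compounds at 37C was followed by CCF4-AM loading to quantify reporter induction.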
# [4] = qHTS assay to identify small molecule agonists of H2AX - cell viability counter screen (AID 1224847; calls by dose curve; note: top concentration of the series differs between compounds; nearly all actives have a fitted effect of over 30% in size)
# In short: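 Compounds tested at 15 concentrations were incubated 3 hr at 37C with wild-type CHO-K1 cells; cellular ATP-based luminescence (CellTiter-Glo) indicated viability.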
# [5] = qHTS assay to identify small molecule agonists of the estrogen related receptor (ERR) signaling pathway from Tox21 library (AID 1224849; calls by dose curve; note: nearly all actives have a fitted effect of over 15% in size); settings: ERR reporter cell line, ONE-Glo luciferase, 18 h; at 92.4 µM (top of the series) unless noted
# In short: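 Reporter cells (ERR, NTP source) treated with Tox21 10K compounds 18 h, 37 C. Readout: ONE-Glo luminescence, 30 min RT.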
# [6] = qHTS RealTime-Glo MT Cell Viability Assay in HepG2 cells - 24 hour (AID 1224867); note: nearly all actives have a fitted effect of over 50% in size
# In short: (§1)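 Luminescence read-out: viable HepG2 cells reduce a prosubstrate to a NanoLuc substrate, giving a signal proportional to live cell number. Reads taken at 0, 8, 16, 24, 32 and 40 h of compound exposure at 37 C.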
# [7] = A CellTox Green Cytotoxicity Assay to monitor cytotoxicity in HEK293 cells - 0 hour (AID 1224869); note: nearly all actives have a fitted effect of over 50% in size
# In short: (§2)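 Homogeneous no-lysis format: HEK293 cell suspension mixed with CellTox Green reagent, seeded, incubated 5 h at 37 C/5% CO2, then dosed by pintool with compound in DMSO.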
# [8] = qHTS RealTime-Glo MT Cell Viability Assay in HepG2 cells - 40 hour (AID 1224870); note: nearly all actives have a fitted effect of over 50% in size
# In short: (§3)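 HepG2 cells (600/well) mixed with RealTime-Glo MT reagent, settled 5 h at 37 C/5% CO2 before compound addition. Nonlytic NanoLuc luminescence from viable-cell prosubstrate reduction read repeatedly during 40 h treatment at 37 C.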
# [9] = A CellTox Green Cytotoxicity Assay to monitor cytotoxicity in HEK293 cells - 40 hour (AID 1224871); note: nearly all actives have a fitted effect of over 45% in size
# In short: as §2
# [10] = qHTS RealTime-Glo MT Cell Viability Assay in HEK293 cells - 40 hour (AID 1224874); settings: RealTime-Glo luminescence; max response: active compounds read low; note: nearly all actives have a fitted effect of over 50% in size
# In short: (§4)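 Measured as luminescence from the same continuously cultured HEK293 wells at successive time points (0, 8, 16, 24, 32, 40 h) after compound addition. Reagent present from seeding; dosing at 5 h; incubation 37 C.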
# [11] = A CellTox Green Cytotoxicity Assay to monitor cytotoxicity in HEK293 cells - 24 hour (AID 1224875); note: nearly all actives have a fitted effect of over 45% in size
# In short: as §2
# [12] = A CellTox Green Cytotoxicity Assay to monitor cytotoxicity in HepG2 cells - 16 hour (AID 1224876); note: nearly all actives have a fitted effect of over 45% in size
# In short: (§5)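 Fluorescent DNA-binding dye, 600 HepG2 cells/well, 5 h preincubation then compound in DMSO; same plates read at 0–40 h, 37 C.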
# [13] = qHTS RealTime-Glo MT Cell Viability Assay in HepG2 cells - 32 hour (AID 1224877); note: nearly all actives have a fitted effect of over 55% in size
# In short: as §1
# [14] = A CellTox Green Cytotoxicity Assay to monitor cytotoxicity in HepG2 cells - 24 hour (AID 1224878); note: nearly all actives have a fitted effect of over 45% in size
# In short: as §5
# [15] = A CellTox Green Cytotoxicity Assay to monitor cytotoxicity in HepG2 cells - 40 hour (AID 1224879); note: nearly all actives have a fitted effect of over 40% in size; note: potency is the fitted concentration of half-maximal effect
# In short: as §5
# [16] = qHTS RealTime-Glo MT Cell Viability Assay in HEK293 cells - 0 hour (AID 1224880)
# In short: as §4
# [17] = qHTS RealTime-Glo MT Cell Viability Assay in HEK293 cells - 32 hour (AID 1224868)
# In short: (§6)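 Nonlytic real-time viability readout: viable cells convert prosubstrate to NanoLuc substrate, giving luminescence proportional to live cell number. HEK293, 600 cells/well, compound added after 5 h, continuous culture at 37 C.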
# [18] = qHTS RealTime-Glo MT Cell Viability Assay in HEK293 cells - 16 hour (AID 1224872)
# In short: as §6
# [19] = qHTS RealTime-Glo MT Cell Viability Assay in HepG2 cells - 8 hour (AID 1224873); note: nearly all actives have a fitted effect of over 55% in size
# In short: as §3
# [20] = qHTS assay to identify small molecule antagonists of the estrogen related receptor (ERR) signaling pathway from Tox21 library (AID 1224848); note: nearly all actives have a fitted effect of over 50% in size; note: potency is the fitted concentration of half-maximal effect
# In short: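 Compounds dissolved in DMSO are pin-transferred onto ERR reporter cells (2,000 per well) that have settled for 6 h at 37 C. Plates then incubate 18 h at 37 C before ONE-Glo luciferase reagent and a luminescence read 30 min later.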
structure (smiles),measurement,setting,value
O=C1c2cccc(O)c2C(=O)c2c(O)cc(CO)cc21,Potency,[1],inactive
same,Potency,[2],inactive
same,outcome,[3],inactive
same,Potency,[4],inactive
same,"activity change, positive = activation",[5],-22.2%
same,Potency,[6],inactive
same,Potency,[7],inactive
same,Potency,[8],inactive
same,Potency,[9],inactive
same,max response,[10],29.8%
same,Potency,[11],inactive
same,Potency,[12],inactive
same,Potency,[13],inactive
same,Potency,[14],inactive
same,Potency,[15],inactive
same,Potency,[16],inactive
COc1ccccc1OC(=O)Oc1ccccc1OC,Potency,[1],inactive
same,Potency,[2],inactive
same,outcome,[3],inactive
same,Potency,[4],inactive
same,Potency,[6],inactive
same,Potency,[17],inactive
same,Potency,[7],inactive
same,Potency,[8],inactive
same,Potency,[18],inactive
same,Potency,[19],inactive
same,max response,[10],1.1%
same,Potency,[11],inactive
same,Potency,[12],inactive
same,Potency,[13],inactive
same,Potency,[15],inactive
same,Potency,[16],inactive
CCOC(=O)CC(C)C,Potency,[1],inactive
same,Potency,[2],inactive
same,outcome,[3],inactive
same,Potency,[4],inactive
same,Potency,[6],inactive
same,Potency,[17],inactive
same,Potency,[7],inactive
same,Potency,[8],inactive
same,Potency,[18],inactive
same,Potency,[19],inactive
same,max response,[10],6.18%
same,Potency,[11],inactive
same,Potency,[13],inactive
same,Potency,[14],inactive
same,Potency,[15],inactive
same,Potency,[16],inactive
S=C(S)NCCNC(=S)S,Potency,[1],inactive
same,Potency,[2],inactive
same,outcome,[3],inactive
same,Potency,[4],inactive
same,Potency,[6],inactive
same,Potency,[17],inactive
same,Potency,[7],inactive
same,Potency,[8],inactive
same,Potency,[9],inactive
same,Potency,[18],inactive
same,Potency,[19],inactive
same,max response,[10],-4.71%
same,Potency,[11],inactive
same,Potency,[12],inactive
same,Potency,[13],inactive
same,Potency,[14],inactive
same,Potency,[15],inactive
same,Potency,[16],inactive
CC(=O)O[C@@H]1C(=O)O[C@@H]2[C@H]1OC(=O)[C@@H]2OC(C)=O,Potency,[1],inactive
same,Potency,[2],inactive
same,outcome,[3],inactive
same,Potency,[4],inactive
same,Potency,[6],inactive
same,Potency,[7],inactive
same,Potency,[8],inactive
same,Potency,[9],inactive
same,Potency,[19],inactive
same,max response,[10],-24.6%
same,Potency,[11],inactive
same,Potency,[13],inactive
same,Potency,[14],inactive
same,Potency,[15],26.8 µM (active)
same,Potency,[16],inactive
CCOc1ccc(NC(=O)CC(C)=O)cc1,Potency,[1],inactive
same,Potency,[2],inactive
same,outcome,[3],inactive
same,Potency,[4],inactive
same,Potency,[20],inactive
same,"activity change, positive = activation",[5],-8.93%
same,Potency,[6],inactive
same,Potency,[17],inactive
same,Potency,[7],inactive
same,Potency,[8],inactive
same,Potency,[9],inactive
same,Potency,[18],inactive
same,max response,[10],-6.1%
same,Potency,[11],inactive
same,Potency,[13],inactive
same,Potency,[14],inactive
same,Potency,[15],inactive
same,Potency,[16],inactive
CC(=O)N(CC(=O)N(C)C)c1ccccc1,Potency,[1],inactive
same,Potency,[2],inactive
same,outcome,[3],inactive
same,Potency,[4],inactive
same,Potency,[20],inactive
same,"activity change, positive = activation",[5],0.995% [at 42.5 µM]
same,Potency,[6],inactive
same,Potency,[17],inactive
same,Potency,[7],inactive
same,Potency,[8],inactive
same,Potency,[9],inactive
same,Potency,[18],inactive
same,Potency,[19],inactive
same,max response,[10],1.18%
same,Potency,[11],inactive
same,Potency,[12],inactive
same,Potency,[13],inactive
same,Potency,[14],inactive
same,Potency,[16],inactive
COC(Cc1ccccc1)OC,Potency,[1],inactive
same,Potency,[2],inactive
same,outcome,[3],inactive
same,Potency,[4],inactive
same,Potency,[6],inactive
same,Potency,[7],inactive
same,Potency,[8],inactive
same,Potency,[9],inactive
same,Potency,[18],inactive
same,Potency,[19],inactive
same,max response,[10],17.4%
same,Potency,[11],inactive
same,Potency,[12],inactive
same,Potency,[14],inactive
same,Potency,[16],inactive
CCN(CCO)CCCC(C)Nc1ccnc2cc(Cl)ccc12 (configuration not stated),"activity change, negative = cytotoxicity",[1],2.32% [at 6.97 µM]
same,activation (H2AX phosphorylation),[2],-1.66% [at 14 µM]
same,activation,[3],0.22% [at 7.01 µM]
same,"activity change, negative = cytotoxicity",[4],1.55% [at 14 µM]
same,"activity change, negative = cytotoxicity",[6],2.56% [at 6.97 µM]
same,"activity change, negative = cytotoxic",[17],2.9% [at 6.97 µM]
same,cytotoxicity,[7],-2.9% [at 6.97 µM]
same,"activity change, negative = cytotoxic",[8],0.0181% [at 6.97 µM]
same,cytotoxicity increase,[9],-1.39% [at 6.97 µM]
same,"activity change, negative = cytotoxicity",[18],2.31% [at 6.97 µM]
same,"viability change, negative = cytotoxic",[19],4.72% [at 6.97 µM]
same,max response,[10],-1.22%
same,activity change,[11],"-1.16% [at 6.97 µM, active compounds read high]"
same,"activity change, negative = cytotoxic",[13],2.34% [at 6.97 µM]
same,cytotoxicity,[14],14.8% [at 6.97 µM]
same,cytotoxicity increase,[15],10.5% [at 6.97 µM]
same,"activity change, negative = cytotoxicity",[16],3.38% [at 6.97 µM]
CN1CCN(C2=Nc3ccccc3Sc3ccc(Cl)cc32)CC1,Potency,[1],inactive
same,Potency,[2],inactive
same,outcome,[3],inactive
same,Potency,[4],inactive
same,Potency,[20],inactive
same,"activity change, positive = activation",[5],1.89% [at 42.5 µM]
same,Potency,[6],inactive
same,Potency,[17],inactive
same,Potency,[7],inactive
same,Potency,[8],inactive
same,Potency,[19],inactive
same,max response,[10],-9.09%
same,Potency,[11],inactive
same,Potency,[12],inactive
same,Potency,[13],inactive
same,Potency,[14],inactive
same,Potency,[15],inactive
same,Potency,[16],inactive
CCOc1ccc2[nH]cc(C(=O)NCc3ccccc3)c(=O)c2n1,Potency,[1],inactive
same,Potency,[2],inactive
same,outcome,[3],inactive
same,Potency,[4],inactive
same,Potency,[20],24.3 µM (active)
same,"activity change, positive = activation",[5],-48.4%
same,Potency,[17],inactive
same,Potency,[7],inactive
same,max response,[10],-23.2%
same,Potency,[11],inactive
same,Potency,[12],inactive
same,Potency,[14],inactive
same,Potency,[15],inactive
same,Potency,[16],inactive
Cc1cc(NC(=O)C(=O)O)cc(C)c1Oc1ccc(O)c2c1CCC2,Potency,[1],inactive
same,Potency,[2],inactive
same,outcome,[3],inactive
same,Potency,[4],inactive
same,Potency,[20],inactive
same,"activity change, positive = activation",[5],1.77%
same,Potency,[6],inactive
same,Potency,[17],inactive
same,Potency,[7],inactive
same,Potency,[8],inactive
same,Potency,[9],inactive
same,Potency,[18],inactive
same,Potency,[19],inactive
same,max response,[10],-8.77%
same,Potency,[11],inactive
same,Potency,[13],inactive
same,Potency,[14],inactive
same,Potency,[15],inactive
same,Potency,[16],inactive
COCCO,Potency,[1],inactive
same,Potency,[2],inactive
same,outcome,[3],inactive
same,Potency,[4],inactive
same,Potency,[6],inactive
same,Potency,[17],inactive
same,Potency,[7],inactive
same,Potency,[8],inactive
same,Potency,[9],inactive
same,Potency,[18],inactive
same,max response,[10],11.8%
same,Potency,[11],inactive
same,Potency,[12],inactive
same,Potency,[13],inactive
same,Potency,[14],inactive
same,Potency,[15],inactive
same,Potency,[16],inactive
CCCCCCCCN(C)C,Potency,[1],inactive
same,Potency,[2],inactive
same,outcome,[3],inactive
same,Potency,[4],inactive
same,Potency,[20],inactive
same,"activity change, positive = activation",[5],2.41%
same,Potency,[6],inactive
same,Potency,[17],inactive
same,Potency,[7],inactive
same,Potency,[8],inactive
same,Potency,[18],inactive
same,Potency,[19],inactive
same,max response,[10],16%
same,Potency,[11],inactive
same,Potency,[12],inactive
same,Potency,[13],inactive
same,Potency,[14],inactive
same,Potency,[15],inactive
same,Potency,[16],inactive
